Screening results from PubChem BioAssay.
Compounds with a hit are over-represented: about 6% of the library has one in this group of screens.
Tau FP inhib – tau fibrillization inhibition (FP) | Potency, µM (top dose mostly 57.7 µM), for the others: at the top dose activity, negative = inhibition, hits mostly inhibitors | actives 0.39% (n = 280,000) | K18 P301L tau heparin fibrillization, Alexa594 FP, 6 h; also: nearly all actives have a fitted effect of over 55% in size
Target sequence (P10636 561-689 P618L limits assumed): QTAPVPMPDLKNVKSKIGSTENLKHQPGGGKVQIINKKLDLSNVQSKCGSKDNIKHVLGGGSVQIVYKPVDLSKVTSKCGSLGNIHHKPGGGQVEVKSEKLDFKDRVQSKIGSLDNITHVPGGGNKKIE
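Human tau K18 […] P301L fragment, 15 uM unlabeled plus 0.24 uM Alexa 594-labeled tau (final), with compound and 20 uM heparin in 100 mM sodium acetate pH 7; 6 hr at 37 C, then Alexa 594 FP read.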
Tau fibril ThT – tau fibrillization inhibition (ThT binding); AID 1460; Potency, µM (titrated, usually from 57.4 µM), for the others: at the top dose activity, negative = inhibition, most hits filed as inhibitors; P10636; actives 2.1% (n = 270,000); recombinant tau K18 P301L, heparin-induced fibrillization, ThT fluorescence; also: nearly all actives have a fitted effect of over 55% in size
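Fibril formation assay: tau K18 P301L at 15 uM with trace Alexa 594 label, heparin inducer 20 uM, pH 7 sodium acetate buffer, 37 C for 6 hr; endpoint ThT signal.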
VDR inhibitor – vitamin D3 receptor (human) inhibition | VDR-SRC2-3 peptide fluorescence polarization, 2 h | Potency, µM, without a hit: max response, negative = inhibition, hits mostly inhibitors | actives 0.93% (n = 400,000) | AID 504847
Target sequence (P11473 whole entry, looked up): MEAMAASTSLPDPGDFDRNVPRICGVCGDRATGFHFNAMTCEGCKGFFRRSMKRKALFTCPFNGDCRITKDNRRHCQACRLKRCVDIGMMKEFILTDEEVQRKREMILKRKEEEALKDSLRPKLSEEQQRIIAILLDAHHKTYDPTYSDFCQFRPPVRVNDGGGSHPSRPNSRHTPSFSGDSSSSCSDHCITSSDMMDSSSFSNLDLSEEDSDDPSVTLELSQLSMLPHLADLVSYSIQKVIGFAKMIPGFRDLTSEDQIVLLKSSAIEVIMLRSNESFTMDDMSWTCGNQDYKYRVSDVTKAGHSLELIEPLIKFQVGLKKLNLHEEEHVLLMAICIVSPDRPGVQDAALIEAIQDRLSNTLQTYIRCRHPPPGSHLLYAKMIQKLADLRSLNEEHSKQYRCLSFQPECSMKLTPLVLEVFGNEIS
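Two reagent solutions held at 4 deg C in the dark were dispensed, compounds pinned at 23 nl, and the mixture incubated 2 h at room temperature. Read-out: fluorescence polarization of VDR–SRC2-3 peptide binding.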
Sfp PPTase inh – Sfp phosphopantetheinyl transferase inhibition; Q9F4F7; Potency, µM, without a hit: largest response in the series, negative = inhibition, actives largely listed as inhibitors; actives 3.5% (n = 310,000); Biochemical Sfp PPTase activity, qHTS;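 also: the enzyme is Sfp with the accession as filed and its product quenches rhodamine fluorescence; 0% = enzyme reaction without inhibitor and -100% = no enzyme wells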
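Buffer: 50 mM Hepes-Na pH 7.6, 10 mM MgCl2, 0.01% Nonidet P-40, 0.01% BSA. Enzyme 15 nM, pre-exposed to compound 15 min; substrates then added and fluorescence change tracked over 30 min.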
Tau fluor cs – counter-screen for tau fibril formation inhibitors | tau K18 P301L Alexa594 fluorescence, heparin fibrillization | Potency, µM (highest dose often 57.7 µM), inactives show at the top dose activity change, negative = decrease | actives 0.93% (n = 280,000); also: nearly all actives have a fitted effect of over 55% in size
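Human tau K18 P301L (15 uM unlabeled, 0.24 uM Alexa 594-labeled) in 100 mM sodium acetate pH 7 with 20 uM heparin, 6 hr at 37 C. ThT 30 uM added, 1 hr ambient; Alexa 594 FP and total fluorescence read at 555/632 nm.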
PLK1 PBD inh – blocks phosphopeptide binding to human PLK1 polo-box domain; P53350; Plk1 PBD binding of FITC phosphopeptide, fluorescence polarization; Potency, µM, for inactives: max response, negative = inhibition, usual class: inhibitors; actives 2.8% (n = 360,000); also: series mostly up to about 57 µM; nearly all actives have a fitted effect of over 65% in size
Active calls of the source: *; u = inconclusive; x = no result given; ! = repeats disagree; [ ] = another dose, or the depositor's remark. Calls follow the shape of the dose curve; as a rule, active = well fitted curve in the direction sought with a large enough effect; inconclusive = small, poorly fitted or top-dose-only effect, or another doubt; inactive = no such curve, though single readings can be large; an effect the other way counts as inactive or inconclusive. Unless noted, % is scaled to controls: 0 for no effect and ±100 for the full control effect; potency is read from the fitted curve at half-maximal effect.

SMILES | Tau FP inhib | Tau fibril ThT | VDR inhibitor | Sfp PPTase inh | Tau fluor cs | PLK1 PBD inh
C(=N\Nc1ccccc1)/c1ccc(N2CCOCC2)cc1 | 12% | 35µM* | 2% | -2% | u | -5%
O=C(O)COc1ccc(-c2nccc(-c3ccccn3)n2)cc1 | 0% | -10% | -29% | u | -14% | 19µM*
CC(=O)c1ccc(NC(=O)Cn2c(=O)c3cccn3c3ccccc32)cc1 | u | -8% | -7% | x | u | x
O=C(NCc1ccccc1OC(F)(F)F)C1CCC(=O)N(CCc2ccccn2)C1 (stereo not drawn) | x | x | -22% | x | x | 2%
CCOC(=O)CSc1nc2cc(OC)ccc2cc1C#N | 10% | 5µM* | 0% | 12% | u | -6%
COCCN(C(=O)c1ccc2c(c1)S(=O)(=O)N=C1CCCCCN12)c1c(N)n(CC(C)C)c(=O)[nH]c1=O | x | x | 3% | x | x | 3%
Cc1cc(C(N)=O)c2ccccc2n1 | -8% | -8% | -10% | 15% | -11% | -2%
Cc1ccc2cc(CN(Cc3ccco3)Cc3nnnn3Cc3ccco3)c(=O)[nH]c2c1 | x | x | -18% | x | x | x
COc1ccc(N2CCN(CCC(=O)c3ccc4ccccc4c3)CC2)cc1 | x | x | 71µM* | -9% | x | 6.7µM*
CCOCCOC(=O)c1cccc(NC(=O)OCC)c1 | -11% | -8% | 6% | -3% | -3% | -4%
Cc1cc(C2=NNC(=NCCc3ccccc3)SC2)c(C)n1CC1CCCO1 (stereo not drawn) | -1% | -19% | -12% | 50µM* | -2% | -18%
O=c1c(C(c2ccc(O)cc2)c2c(O)nc3n(c2=O)CCCS3)c(O)nc2n1CCCS2 | -9% | u | 50µM* | 25µM* | -25% | 12µM*
CCCC(C)C(=O)Nc1nc(C)c(-c2csc(Nc3cc(OC)ccc3OC)n2)s1 (stereo not drawn) | u | u | -7% | 16% | 8.9µM*[quencher] | -8%
CCC[C@H]1C[C@H](C(=O)N[C@@H]([C@H]2O[C@@H](SC)[C@@H](O)[C@@H](O)[C@@H]2O)[C@H](C)Cl)N(C)C1 | x | x | x | 26% | x | x
O=C(Nc1ccc(Cl)cc1)c1cc2c(-c3ccccc3)nn(-c3ccccc3)c2s1 | 25µM* | 11% | 13% | x | -27% | x
Cc1ccc(NC(=O)c2ccc(F)c(S(=O)(=O)NCCc3ccccc3)c2)cc1F | 25µM* | 10% | 12% | x | 7.1µM*[quencher] | x
O=C1CCNc2ccc(-c3ccccc3)cc21 | 6% | -21% | -21% | u | u | 9.5µM*
CCc1nnc2c(NCc3ccccc3OC)nc3ccccc3n12 | -1% | 5% | 3% | x | -8% | x
CN(C)c1ccc(C(=C2C=CC(=[N+](C)C)C=C2)c2c(O)c(S(=O)(=O)[O-])cc3cc(S(=O)(=O)O)ccc23)cc1 | x | x | 88% | u | x | x
C(=N/Nc1nccs1)/c1cccnc1 | 4% | u | 15% | 50µM* | -18% | -6%
CCCC(c1nnnn1Cc1cccs1)N1CCN(C)CC1 (stereo not drawn) | -9% | 2% | 1% | -10% | -2% | u
Cc1nc(-c2ccc3c(c2)OCCCO3)cs1 | 2% | -15% | 6% | 4% | -8% | -15%
COc1cc(O)c2c(c1)O[C@H](c1ccccc1)CC2=O | x | x | -14% | 1% | x | x
COc1cnn(Cc2ccccc2)c(=O)c1SCc1ccccc1 | -2% | -7% | -15% | -9% | -12% | u
CCN1CCN(c2cc(C)c3cc(NC(=O)c4cc(OC)cc(OC)c4)ccc3n2)CC1 | 10% | u | -7% | 7% | 16µM*[quencher] | -14%
SMILES | Tau FP inhib | Tau fibril ThT | VDR inhibitor | Sfp PPTase inh | Tau fluor cs | PLK1 PBD inh
CC1C(=O)OC2C1CCC1(C)CCC(=O)C(C)C21 (stereo not drawn) | x | x | -1% | -30% | x | 30µM*
Cc1ccc(C(=O)N/N=C2\SCC(=O)N2c2cc(C)ccc2C)cc1 | -3% | -10% | 1% | 71µM* | -13% | 3%
Cc1ccc(N2CC(NC(=O)c3ccco3)CC2=O)cc1 (stereo not drawn) | -3% | -10% | 22% | x | -4% | x
CC(C1CC2CCC1C2)n1c(-c2ccco2)n[nH]c1=S (stereo not drawn) | -3% | -6% | 79µM* | u | -3% | 30µM*
CCc1ccc(Cn2nnc(C(=O)Nc3ccc(C)cc3)c2N)cc1 | -7% | -1% | -9% | x | -2% | x
C/C(CC(=O)N1CCCC1)=N\NC(=O)c1cc2ccccc2cc1O | -15% | 13µM* | -5% | -26% | u | -18%
N#Cc1c(N(CCO)CCO)nc(N)c2c(N)nc3c(c12)CC(=O)N3Cc1cccs1 | u | 16µM* | -12% | 4% | u | -20%
CCOC(=O)N1CCN(C(=O)c2ccc(CSc3ccc(Cl)cc3)cc2)CC1 | 4% | -16% | -7% | u | 0% | 27µM*
CCN(CC)C(=O)CSc1nc2cc3c(cc2c(=O)n1Cc1ccc(C(=O)NCCc2ccc(OC)c(OC)c2)cc1)OCO3 | -2% | 17% | 7% | x | 11% | x
COc1ccc(Oc2cn[nH]c2-c2ccc(O)cc2O)cc1 | u | -11% | 8% | -6% | u | -2%
O=C(Nc1cnc2ccccc2c1)N1CCOCC1 | 6% | -2% | 2% | 7% | 4% | 27µM*
CCOC(=O)c1c(C)[nH]c(N=Nc2ccccc2C)c1C | 5% | 5µM* | 16% | 4% | u | -7%
O=C(NCCC1=CCCCC1)c1ccc2c(c1)N(Cc1ccccc1F)C(=O)c1ccccc1S2=O (stereo not drawn) | -11% | -12% | 5% | x | -26% | x
C[C@@]12CCC(=O)C[C@@H]1CC(=O)[C@H]1[C@H]3CCC[C@]3(C)C(=O)C[C@@H]12 (tested in a mixture with another compound) | x | x | 0% | 9% | x | x
COc1ccc(OC)c(NC(=O)C2=C(C)C(=O)OC23CCN(C(C)C)CC3)c1 | u | u | 10% | x | u | x
